The target of the assay is T1, GST-Nv-NF-kB (Ser allele) (Nematostella vectensis, UniProt A7UNT2 2-411).
T1 sequence: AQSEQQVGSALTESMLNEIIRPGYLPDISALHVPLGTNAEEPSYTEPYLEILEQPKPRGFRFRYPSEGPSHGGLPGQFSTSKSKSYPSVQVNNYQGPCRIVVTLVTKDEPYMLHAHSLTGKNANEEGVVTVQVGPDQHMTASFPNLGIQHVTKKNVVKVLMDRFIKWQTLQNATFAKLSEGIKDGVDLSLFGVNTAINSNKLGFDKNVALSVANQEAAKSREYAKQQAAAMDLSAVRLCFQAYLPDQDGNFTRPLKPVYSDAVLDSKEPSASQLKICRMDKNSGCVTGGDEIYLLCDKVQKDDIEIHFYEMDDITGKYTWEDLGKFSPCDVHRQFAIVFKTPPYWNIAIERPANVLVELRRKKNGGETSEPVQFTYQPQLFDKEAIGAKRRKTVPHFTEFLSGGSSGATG
As to the kind of experiment: protein-binding microarray (PBM); PBM: ~300 nM protein, 6 mM HEPES pH 7.8, 80 mM KCl, 0.5 mM EDTA, 0.5 mM EGTA, 6% glycerol, 35 ng/ul poly-dIdC, 1% milk, 1 h, room temperature; Ap Aiptasia and Nv Nematostella (sea anemones) / Co Capsaspora / Aq Amphimedon (sponge) / Dm Drosophila / Hu human; RHD is the Rel homology domain; high values mean tight binding. The note with it: dsDNA, one strand shown.
Turning to “CCGATTAACATCAAAATTCCCGTTGATGTTAATCGGGTCTTGATTCGCTTGACGCTGCTG”, the binding signal worked out at 6.44 z-score. In the case of “CCGATTAACATCAAAAAAACACCTGATGTTAATCGGGTCTTGATTCGCTTGACGCTGCTG”, the binding signal amounted to 5.3 z-score. Take “CCGATTAACATCAGGGAGTTTACTGATGTTAATCGGGTCTTGATTCGCTTGACGCTGCTG”: the binding signal turned out to be 3.63 z-score. In turn, “CCGATTAACATCAAGGGGGGGGCTGATGTTAATCGGGTCTTGATTCGCTTGACGCTGCTG” displayed a binding signal of 3.66 z-score.

As for “CCGATTAACATCAAAAAATCCCTTGATGTTAATCGGGTCTTGATTCGCTTGACGCTGCTG”, the binding signal came to 5.87 z-score. With “CCGATTAACATCACCCCGCCCCCTGATGTTAATCGGGTCTTGATTCGCTTGACGCTGCTG”, the binding signal amounted to 3.65 z-score.

Sequence “CCGATTAACATCAAAGAGTCCCCTGATGTTAATCGGGTCTTGATTCGCTTGACGCTGCTG” yielded a binding signal of 6.03 z-score. In turn, “CCGATTAACATCAAAAAGCCCCGTGATGTTAATCGGGTCTTGATTCGCTTGACGCTGCTG” displayed a binding signal of 6.26 z-score. “CCGATTAACATCACGGGGTTTTCTGATGTTAATCGGGTCTTGATTCGCTTGACGCTGCTG” came in with a binding signal of 5.22 z-score. “CCGATTAACATCAGGGGGAGTCATGATGTTAATCGGGTCTTGATTCGCTTGACGCTGCTG”: the binding signal turned out to be 5.02 z-score. “CCGATTAACATCAAACGTTCCCCTGATGTTAATCGGGTCTTGATTCGCTTGACGCTGCTG” had a binding signal of 6.33 z-score. With “CCGATTAACATCAGAAGACCCCCTGATGTTAATCGGGTCTTGATTCGCTTGACGCTGCTG” the figure was 3.72 z-score; with “CCGATTAACATCAAGAAAATCCCTGATGTTAATCGGGTCTTGATTCGCTTGACGCTGCTG”, 4.75 z-score; with “CCGATTAACATCAAGGGGGGGATTGATGTTAATCGGGTCTTGATTCGCTTGACGCTGCTG”, 6.32 z-score. In turn, “CCGATTAACATCAACTATCCCCCTGATGTTAATCGGGTCTTGATTCGCTTGACGCTGCTG” returned a binding signal of 5.03 z-score. In turn, “CCGATTAACATCAGGGACTTTAATGATGTTAATCGGGTCTTGATTCGCTTGACGCTGCTG” registered a binding signal of 6.21 z-score. The sequence “CCGATTAACATCAGGGGCTTCCATGATGTTAATCGGGTCTTGATTCGCTTGACGCTGCTG” yielded a binding signal of 3.55 z-score.

“CCGATTAACATCAGGATGTCCCCTGATGTTAATCGGGTCTTGATTCGCTTGACGCTGCTG” had a binding signal of 4.5 z-score. In the case of “CCGATTAACATCAGGGGGAGTACTGATGTTAATCGGGTCTTGATTCGCTTGACGCTGCTG”, the binding signal came out at 5.81 z-score. With “CCGATTAACATCAATCCACCCCCTGATGTTAATCGGGTCTTGATTCGCTTGACGCTGCTG” the figure was 3.94 z-score; with “CCGATTAACATCAAAAGCCCCCCTGATGTTAATCGGGTCTTGATTCGCTTGACGCTGCTG”, 4.86 z-score. “CCGATTAACATCAAGGGGGGGAATGATGTTAATCGGGTCTTGATTCGCTTGACGCTGCTG” displayed a binding signal of 6 z-score. Sequence “CCGATTAACATCAAAAATTCACCTGATGTTAATCGGGTCTTGATTCGCTTGACGCTGCTG” showed a binding signal of 3.83 z-score. Then “CCGATTAACATCAAAATGCCCCCTGATGTTAATCGGGTCTTGATTCGCTTGACGCTGCTG”, with 4.81 z-score. “CCGATTAACATCAGACAACCCCCTGATGTTAATCGGGTCTTGATTCGCTTGACGCTGCTG”: the binding signal is 4.56 z-score.

These data come from publication PMC5700166.
